Screening results deposited in PubChem BioAssay by The Scripps Research Institute Molecular Screening Center.
Sampled rows, rich in hits. Any-hit rate of the full collection: about 4.1%.
hcDAF12 agonist: H. contortus DAF-12 activation, primary screen. HEK293 hcDAF-12 lit1-tk-luc reporter, luminescence; 0% DMSO, 100% Δ7-dafachronic acid. activation, % at 6.8 µM. 1.4% of 370,000 active. AID 652067;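 active means activation above the mean of all tested compounds plus 3 SD, cut at about 5.5% in these data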;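 further: 100% = response to 3 µM Δ7-dafachronic acid high control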
DAX1 inh-1: DAX1 (NR0B1) inhibition, primary screen; inhibition, % at 6.8 µM; HEK293T StAR-luciferase reporter, SF-1/DAX-1 repression relief; 1.1% of 370,000 active;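 active means inhibition above the mean over all tested compounds plus 3 SD, cut at about 3.6% in these data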;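 further: 0% = DAX-1 cells with DMSO and 100% = cells lacking DAX-1 with DMSO; higher inhibition means more luminescence from relief of DAX-1 repression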
ssDAF12 agonist: activates DAF-12 receptor from parasite S. stercoralis; 1% of 370,000 active; HEK293 ssDAF-12/GRIP1 lit1-tk-luc reporter, luminescence; % of 3 µM dafachronic acid response; activation, % at 6.8 µM;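 active means activation above the mean over all tested compounds plus 3 SD, cut at about 0.9% in these data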;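 further: 0% = DMSO-only wells and 100% = 3 µM delta7-dafachronic acid wells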
DAX1 inh-2: inhibitors of human orphan nuclear receptor DAX1 (NR0B1) | P51843 | HEK293 Gal4-DAX1 luciferase reporter, luminescence | inhibition, % at 6.75 µM | 0.99% of 340,000 active;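 active means inhibition above the mean over all tested compounds plus 3 SD, cut at about 4.2% in these data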;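 further: 0% = DAX1-transfected cells with DMSO and 100% = empty-vector control cells with DMSO; inhibition shows as a rise in luminescence from relieved DAX1 repression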
Target sequence (P51843 207-470 limits assumed): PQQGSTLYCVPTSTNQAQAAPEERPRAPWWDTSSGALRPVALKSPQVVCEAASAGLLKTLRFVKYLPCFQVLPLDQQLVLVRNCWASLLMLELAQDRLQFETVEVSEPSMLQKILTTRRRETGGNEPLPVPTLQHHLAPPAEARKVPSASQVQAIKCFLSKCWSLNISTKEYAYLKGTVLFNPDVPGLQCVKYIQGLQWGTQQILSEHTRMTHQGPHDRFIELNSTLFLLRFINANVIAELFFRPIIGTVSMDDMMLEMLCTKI
hgDAF-12 ag: hgDAF-12 agonism, primary luciferase screen; HEK293 GAL4-hgDAF12 UAS-luciferase reporter, agonist luminescence; normalized to butyrate control; activation, % at 6.8 µM; 1.8% of 370,000 active; AID 687014;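 active means activation above a cutoff set at the mean of all screened compounds plus 3 SD, cut at about 10% in these data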;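 further: 0% = DMSO wells and 100% = sodium butyrate wells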
Numbers without * were called inactive; · = no result shown.

SMILES	hcDAF12 agonist	DAX1 inh-1	ssDAF12 agonist	DAX1 inh-2	hgDAF-12 ag
CCOC(=O)CC[C@@]1(C(=O)OCC)C[C@@H](CC(=O)NCCCN2CCCC2=O)C(=O)N2CCCC=C21	-1.5	1.6	-0.7	·	-1.2
Nc1c2c(nc3ccccc13)CCCC2=O	6.5*	0.7	0.7	1.5	3.1
CCn1c(CNC(=O)c2ccc(Cl)cc2)nnc1SCC(=O)N1CCOCC1	0.1	4.5*	-1.0	0.6	-0.1
O=C(Nc1nc(-c2ccncc2)cs1)c1ccco1	1.0	0.7	-0.5	0.9	4.5
Cc1cc(C(=O)N/N=C/c2ccc3c(c2)OCO3)c(C)o1	0.8	0.2	-1.2	2.9	10.7*
CCOC(=O)Cc1csc(NC(=O)/C=C/c2ccc(OC)cc2)n1	-0.6	0.2	-1.3	-4.0	12.2*
CCCC1CCC(c2nc(-c3cccnc3)no2)CC1 (stereo unspecified)	0.1	0.8	-0.9	4.7*	0.5
Cc1ccc2nsnc2c1NC(=O)c1sc2ccccc2c1Cl	-0.1	-0.4	-1.8	-0.4	0.1
S=C1SCCCN1Cc1ccc(Cl)cc1	1.4	-2.1	-1.7	0.5	-2.2
COC(=O)c1ccc(NC(=O)c2ccc(OC(C)=O)c(OC)c2)cc1	3.2	4.0*	-1.6	-1.1	9.3
O=C(CNc1ccc2ccccc2c1)N/N=C/c1ccc(C(=O)O)cc1	5.2	-0.1	-0.5	1.7	4.8
CC(=O)NC(c1ccccc1)c1nc(-c2ccccc2)cs1 (stereo unspecified)	-1.3	-0.2	-0.4	·	3.6
O=C(Cc1ccccc1[N+](=O)[O-])NC1CCN(Cc2ccccc2)CC1	2.8	-0.3	1.5*	0.1	2.3
CCc1ccc([C@H]2[C@@H]3C(=O)C[C@@H]4C(=O)NC(=O)[C@@H]4[C@@H]3CN2S(=O)(=O)c2ccc(C)cc2)cc1	0.3	0.9	-1.2	·	2.4
CN(C)c1ccc(N=Nc2ccc(C(=O)O)cc2)cc1	4.8	2.1	0.3	-5.0	8.8
O=C(NCCN1CCOCC1)c1ccc(CS(=O)(=O)c2c(Cl)cccc2Cl)o1	-2.3	0.2	-1.1	7.2*	-2.1
C[C@@H]1CCCCO[C@@H](CN(C)C(=O)Nc2ccc3c(c2)OCO3)[C@@H](C)CN([C@H](C)CO)C(=O)c2cc(N(C)C)ccc2O1	-0.4	-0.4	-1.2	4.3*	0.4
CC(=O)N/C(N)=N/c1nc2cc(C)ccc2o1	3.5	2.3	0.9	1.8	10.6*
COP(=O)(CC(=O)OC(C)(C)C)C(CC(C)C)NC(=O)OCc1ccccc1 (stereo unspecified)	-0.1	-0.9	-0.5	·	-1.2
CCc1nnc(NC(=O)CCN2C(=O)C3CCCCC3C2=O)s1 (stereo unspecified)	0.7	1.0	-0.3	-0.4	-0.4
COc1cccc(-c2nc(CN3CCN(C(=O)c4ccco4)CC3)c(C)o2)c1OC	-1.3	-0.6	-1.3	-0.7	5.2
COc1ccc(-c2csc(C(C)(O)c3cccnc3)n2)cn1 (stereo unspecified)	-2.3	-0.6	-0.8	·	-1.5
CCOc1ccc(CN(C)CC(=O)Nc2cc(C)c(C)cc2[N+](=O)[O-])cc1	0.0	0.3	-1.3	0.4	2.5
O=C(CNc1ccccc1)Nc1ccc(F)cc1	4.9	3.3	0.9*	1.8	10.9*
CC(=O)c1ccc(Oc2ncnc3sccc23)cc1	1.7	2.9	-0.6	2.7	11.0*
SMILES	hcDAF12 agonist	DAX1 inh-1	ssDAF12 agonist	DAX1 inh-2	hgDAF-12 ag
COc1ccccc1-c1cccc([C@@H]2C[C@H]3[C@H](CON3C)CN2C)c1	-0.7	3.8*	-0.5	0.4	-2.5
O=C(CSc1nnc(-c2ccccc2)n1-c1ccccc1)Nc1cccc2ccccc12	1.6	-1.3	-0.3	·	0.1
COc1ccc(CN2C[C@@H](CO)O[C@@H](n3cnc4c(N5CCN(CCO)CC5)ncnc43)C2)cc1	-1.9	-0.4	-0.8	·	-1.4
COc1cc(NS(=O)(=O)c2ccc(N/C=C\C(=O)c3ccc(F)cc3)cc2)nc(OC)n1	6.4*	2.5	0.1	1.1	3.8
COc1ccc(C(=O)CSc2nccn2C)cc1	2.3	0.6	-0.4	4.2	12.3*
CN1C2=NC(c3ccc4ccccc4c3)CC(=O)N2/C(=C\c2ccccc2)C1c1ccccc1C(F)(F)F (stereo unspecified)	-1.5	·	-1.4	·	-0.5
CCOC(=O)c1sc2nc(NC(=O)C3CC3)sc2c1C	1.8	0.4	-1.0	0.6	1.0
O=C(CN1CCCC1)Nc1ccc(-c2nc3cc(NC(=O)CN4CCCC4)ccc3o2)cc1	2.2	-0.2	-1.6	5.8*	5.6
O=C(NN=Cc1ccc(-c2ccccc2)cc1)c1cc(-c2ccc(Cl)cc2)n[nH]1	-0.5	-0.2	-0.9	·	2.0
O=C(COCc1ccccc1)NC1CCCCN(Cc2ccc(Cl)cc2)C1=O (stereo unspecified)	-3.5	-1.3	-0.7	·	-1.7
Cc1onc(-c2ccccc2)c1C(=O)OCC(=O)c1ccc(F)cc1	-1.4	-1.2	3.5*	3.8	3.2
C#CCN(C[C@@H]1[C@@H](OC(=O)NCc2ccc(OC)c(OC)c2)[C@@H](OC(=O)NCc2ccc(OC)c(OC)c2)CN(C(=O)OC(C)C)N1C(=O)OC(C)C)S(=O)(=O)c1ccc(C)cc1	-0.6	-3.8	-1.1	0.6	2.5
CCCCn1c(=O)c(CCC(=O)OCC(=O)Nc2cccc3ccccc23)nc2ccccc21	1.5	-0.3	1.6*	-0.5	-1.6
CC(=O)c1ccc(OCc2cc(C(=O)N3CC[C@@H]4CCCC[C@H]4C3)no2)cc1	1.5	1.2	0.1	1.2	10.0
COCCCNC(=O)c1ccc(OC)c(OC2CCN(C(C)C)CC2)c1	-2.3	-0.5	-1.0	5.2*	0.2
O=[N+]([O-])c1cccnc1Nc1ccc(Cl)cc1	2.0	-0.2	-0.5	-0.3	4.0
CC(C)(C)NC(=O)[C@H](c1cccnc1)N(C(=O)c1ccco1)c1ccc(C(C)(C)C)cc1	-0.5	·	-1.5	·	4.2
COc1ccccc1S(=O)Cc1ccc(C(=O)NC2CCCC2)o1 (stereo unspecified)	-0.5	0.9	-1.4	5.5*	-1.8
COc1ccc(CCNC(=O)c2ccccc2OCc2c(C)noc2C)cc1	-1.3	3.7*	-1.4	-1.0	-0.8
CCOC(=O)c1c(NC(=O)CN2CCN(S(=O)(=O)c3cc(Cl)ccc3Cl)CC2)sc(C(=O)N(C)C)c1C	-4.5	-3.7	-2.5	-1.3	-5.6
CCOC(=O)c1ccc2c(c1)nc(SC/C(O)=C(\C#N)c1nc3ccccc3[nH]1)n2CC	4.7	-0.1	1.6*	0.9	2.9
CCc1nc2ccc(C(=O)NCCC(C)C)cn2c1N(CC)CCOC	-0.9	-0.5	-1.5	·	1.6
Cc1ccccc1Cn1cc(CN2[C@@H](CC(C)C)COc3cc(Br)ccc3S2(=O)=O)nn1	-2.1	-1.3	-1.0	·	-0.6
